From ChEMBL document CHEMBL2218924, “A broad activity screen in support of a chemogenomic map for kinase signalling research and drug discovery” (Biochem J, 2013)

Assays:
[1] = target: T1, Ephrin type-B receptor 1 (Homo sapiens) (UniProt P54762); details: at 10 µM
T1 sequence (whole entry): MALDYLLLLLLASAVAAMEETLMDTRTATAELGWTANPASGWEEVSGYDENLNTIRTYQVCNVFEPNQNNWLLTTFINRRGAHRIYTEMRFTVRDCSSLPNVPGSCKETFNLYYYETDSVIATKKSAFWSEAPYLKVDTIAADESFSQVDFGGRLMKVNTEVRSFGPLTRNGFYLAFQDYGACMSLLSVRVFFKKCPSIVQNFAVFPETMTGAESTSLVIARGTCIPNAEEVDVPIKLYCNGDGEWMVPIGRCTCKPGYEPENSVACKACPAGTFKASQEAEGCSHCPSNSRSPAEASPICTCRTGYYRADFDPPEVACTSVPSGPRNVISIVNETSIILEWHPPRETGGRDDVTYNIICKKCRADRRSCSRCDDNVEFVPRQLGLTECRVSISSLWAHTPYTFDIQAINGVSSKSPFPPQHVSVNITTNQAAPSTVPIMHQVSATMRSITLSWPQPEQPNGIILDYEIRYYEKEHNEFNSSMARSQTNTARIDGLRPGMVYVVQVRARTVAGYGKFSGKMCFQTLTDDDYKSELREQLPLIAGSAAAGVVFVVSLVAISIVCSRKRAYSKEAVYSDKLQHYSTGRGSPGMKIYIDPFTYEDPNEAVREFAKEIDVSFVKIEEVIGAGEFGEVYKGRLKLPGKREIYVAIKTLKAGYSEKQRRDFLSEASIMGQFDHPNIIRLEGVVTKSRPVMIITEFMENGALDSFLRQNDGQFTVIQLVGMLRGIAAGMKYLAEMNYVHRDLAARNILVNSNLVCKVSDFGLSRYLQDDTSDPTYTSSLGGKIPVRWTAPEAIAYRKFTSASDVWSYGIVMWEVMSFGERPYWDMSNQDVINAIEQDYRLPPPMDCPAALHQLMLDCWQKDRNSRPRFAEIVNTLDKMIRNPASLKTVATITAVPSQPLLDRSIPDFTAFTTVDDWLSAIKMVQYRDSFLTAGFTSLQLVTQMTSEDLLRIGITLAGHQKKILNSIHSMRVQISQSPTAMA

[2] = target: T2, Ephrin type-B receptor 2 (Homo sapiens) (UniProt P29323); details: at 1 µM
T2 sequence (whole entry): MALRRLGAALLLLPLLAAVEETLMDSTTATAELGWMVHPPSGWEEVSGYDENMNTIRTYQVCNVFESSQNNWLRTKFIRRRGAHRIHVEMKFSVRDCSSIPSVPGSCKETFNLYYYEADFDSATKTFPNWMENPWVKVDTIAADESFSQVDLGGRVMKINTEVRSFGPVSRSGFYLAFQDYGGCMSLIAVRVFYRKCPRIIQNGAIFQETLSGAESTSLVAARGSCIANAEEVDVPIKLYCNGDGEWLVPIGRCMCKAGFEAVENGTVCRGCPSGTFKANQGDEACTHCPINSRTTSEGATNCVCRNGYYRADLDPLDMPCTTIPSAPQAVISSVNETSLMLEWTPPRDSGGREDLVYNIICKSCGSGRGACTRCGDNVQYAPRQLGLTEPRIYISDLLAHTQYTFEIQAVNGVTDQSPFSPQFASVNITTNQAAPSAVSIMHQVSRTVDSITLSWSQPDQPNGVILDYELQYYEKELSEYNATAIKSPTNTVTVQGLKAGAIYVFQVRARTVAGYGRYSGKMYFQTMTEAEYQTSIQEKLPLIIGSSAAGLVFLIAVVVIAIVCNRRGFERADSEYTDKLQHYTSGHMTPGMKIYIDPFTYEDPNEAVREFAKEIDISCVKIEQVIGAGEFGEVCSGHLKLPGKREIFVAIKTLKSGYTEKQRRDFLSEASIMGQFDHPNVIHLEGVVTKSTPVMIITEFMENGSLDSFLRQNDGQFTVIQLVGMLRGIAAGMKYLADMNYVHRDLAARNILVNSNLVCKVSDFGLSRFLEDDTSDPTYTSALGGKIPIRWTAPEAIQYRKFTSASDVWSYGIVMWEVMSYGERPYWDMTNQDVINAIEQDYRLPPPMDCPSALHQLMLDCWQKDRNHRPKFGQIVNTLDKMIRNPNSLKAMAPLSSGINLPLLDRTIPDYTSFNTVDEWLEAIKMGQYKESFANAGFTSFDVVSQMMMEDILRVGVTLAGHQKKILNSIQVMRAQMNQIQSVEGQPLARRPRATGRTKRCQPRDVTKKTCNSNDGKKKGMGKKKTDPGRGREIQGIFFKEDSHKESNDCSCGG

[3] = target: T2, Ephrin type-B receptor 2 (Homo sapiens); details: at 10 µM
[4] = target: T3, Ephrin type-B receptor 3 (Homo sapiens) (UniProt P54753); details: at 1 µM
T3 sequence (whole entry): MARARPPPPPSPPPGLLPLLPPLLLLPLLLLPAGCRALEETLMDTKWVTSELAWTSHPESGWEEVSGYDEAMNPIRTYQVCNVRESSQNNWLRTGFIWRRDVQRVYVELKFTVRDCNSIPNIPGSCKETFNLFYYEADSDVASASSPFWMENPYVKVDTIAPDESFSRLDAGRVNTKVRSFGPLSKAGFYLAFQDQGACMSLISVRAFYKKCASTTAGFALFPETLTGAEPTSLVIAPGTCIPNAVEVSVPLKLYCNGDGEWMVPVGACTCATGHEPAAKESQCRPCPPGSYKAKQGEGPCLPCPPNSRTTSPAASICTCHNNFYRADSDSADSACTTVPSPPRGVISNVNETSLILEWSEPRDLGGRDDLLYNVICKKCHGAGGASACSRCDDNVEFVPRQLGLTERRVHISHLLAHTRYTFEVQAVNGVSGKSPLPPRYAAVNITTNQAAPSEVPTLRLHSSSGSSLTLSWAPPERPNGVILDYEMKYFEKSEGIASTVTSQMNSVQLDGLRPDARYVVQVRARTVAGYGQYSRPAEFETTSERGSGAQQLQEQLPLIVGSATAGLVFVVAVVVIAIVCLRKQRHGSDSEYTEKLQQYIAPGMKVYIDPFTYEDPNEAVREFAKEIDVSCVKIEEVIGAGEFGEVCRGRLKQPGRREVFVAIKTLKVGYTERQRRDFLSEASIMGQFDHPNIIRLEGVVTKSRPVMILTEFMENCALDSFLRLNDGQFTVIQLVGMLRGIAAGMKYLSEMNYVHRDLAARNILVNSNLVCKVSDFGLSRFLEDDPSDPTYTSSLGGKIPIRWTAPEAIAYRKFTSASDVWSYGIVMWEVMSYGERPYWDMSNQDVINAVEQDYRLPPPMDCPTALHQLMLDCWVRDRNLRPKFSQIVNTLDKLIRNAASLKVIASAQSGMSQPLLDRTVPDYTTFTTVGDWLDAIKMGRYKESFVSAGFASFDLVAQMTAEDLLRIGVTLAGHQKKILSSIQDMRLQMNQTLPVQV

[5] = target: T3, Ephrin type-B receptor 3 (Homo sapiens); details: at 10 µM
[6] = target: T4, Ephrin type-B receptor 4 (Homo sapiens) (UniProt P54760); details: at 1 µM
T4 sequence (whole entry): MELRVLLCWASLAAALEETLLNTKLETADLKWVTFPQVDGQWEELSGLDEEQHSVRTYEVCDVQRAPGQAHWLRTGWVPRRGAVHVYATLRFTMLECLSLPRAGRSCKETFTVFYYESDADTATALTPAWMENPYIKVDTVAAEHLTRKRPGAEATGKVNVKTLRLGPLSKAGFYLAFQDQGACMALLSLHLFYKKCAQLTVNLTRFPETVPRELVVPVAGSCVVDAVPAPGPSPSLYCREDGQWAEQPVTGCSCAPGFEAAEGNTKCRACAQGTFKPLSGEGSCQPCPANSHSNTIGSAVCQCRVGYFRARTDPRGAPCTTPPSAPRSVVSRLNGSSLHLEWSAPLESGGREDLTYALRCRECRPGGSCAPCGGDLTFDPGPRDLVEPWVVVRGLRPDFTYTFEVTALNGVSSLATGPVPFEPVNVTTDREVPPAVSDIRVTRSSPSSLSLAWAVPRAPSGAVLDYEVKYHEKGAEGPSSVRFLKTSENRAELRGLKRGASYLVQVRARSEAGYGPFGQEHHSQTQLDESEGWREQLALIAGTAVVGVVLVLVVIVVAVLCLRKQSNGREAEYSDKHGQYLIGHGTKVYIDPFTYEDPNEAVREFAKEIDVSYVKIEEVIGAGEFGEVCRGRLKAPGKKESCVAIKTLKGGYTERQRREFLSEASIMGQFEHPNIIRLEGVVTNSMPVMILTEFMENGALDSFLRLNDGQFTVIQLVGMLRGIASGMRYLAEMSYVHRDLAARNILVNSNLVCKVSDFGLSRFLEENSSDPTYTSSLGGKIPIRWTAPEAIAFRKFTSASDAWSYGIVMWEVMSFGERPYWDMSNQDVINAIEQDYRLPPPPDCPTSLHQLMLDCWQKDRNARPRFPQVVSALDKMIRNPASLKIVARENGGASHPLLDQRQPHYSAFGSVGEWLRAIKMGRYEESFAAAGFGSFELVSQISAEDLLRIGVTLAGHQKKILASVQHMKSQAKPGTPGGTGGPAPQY

[7] = target: T4, Ephrin type-B receptor 4 (Homo sapiens); details: at 10 µM
[8] = target: Receptor tyrosine-protein kinase erbB-4 (Homo sapiens) (UniProt Q15303); details: at 1 µM
[9] = target: Receptor tyrosine-protein kinase erbB-4 (Homo sapiens) (UniProt Q15303); details: at 10 µM
[10] = target: Focal adhesion kinase 1 (Homo sapiens) (UniProt Q05397); details: at 1 µM
Focal adhesion kinase 1 (Homo sapiens), sequence (Q05397 2-1052 limits assumed): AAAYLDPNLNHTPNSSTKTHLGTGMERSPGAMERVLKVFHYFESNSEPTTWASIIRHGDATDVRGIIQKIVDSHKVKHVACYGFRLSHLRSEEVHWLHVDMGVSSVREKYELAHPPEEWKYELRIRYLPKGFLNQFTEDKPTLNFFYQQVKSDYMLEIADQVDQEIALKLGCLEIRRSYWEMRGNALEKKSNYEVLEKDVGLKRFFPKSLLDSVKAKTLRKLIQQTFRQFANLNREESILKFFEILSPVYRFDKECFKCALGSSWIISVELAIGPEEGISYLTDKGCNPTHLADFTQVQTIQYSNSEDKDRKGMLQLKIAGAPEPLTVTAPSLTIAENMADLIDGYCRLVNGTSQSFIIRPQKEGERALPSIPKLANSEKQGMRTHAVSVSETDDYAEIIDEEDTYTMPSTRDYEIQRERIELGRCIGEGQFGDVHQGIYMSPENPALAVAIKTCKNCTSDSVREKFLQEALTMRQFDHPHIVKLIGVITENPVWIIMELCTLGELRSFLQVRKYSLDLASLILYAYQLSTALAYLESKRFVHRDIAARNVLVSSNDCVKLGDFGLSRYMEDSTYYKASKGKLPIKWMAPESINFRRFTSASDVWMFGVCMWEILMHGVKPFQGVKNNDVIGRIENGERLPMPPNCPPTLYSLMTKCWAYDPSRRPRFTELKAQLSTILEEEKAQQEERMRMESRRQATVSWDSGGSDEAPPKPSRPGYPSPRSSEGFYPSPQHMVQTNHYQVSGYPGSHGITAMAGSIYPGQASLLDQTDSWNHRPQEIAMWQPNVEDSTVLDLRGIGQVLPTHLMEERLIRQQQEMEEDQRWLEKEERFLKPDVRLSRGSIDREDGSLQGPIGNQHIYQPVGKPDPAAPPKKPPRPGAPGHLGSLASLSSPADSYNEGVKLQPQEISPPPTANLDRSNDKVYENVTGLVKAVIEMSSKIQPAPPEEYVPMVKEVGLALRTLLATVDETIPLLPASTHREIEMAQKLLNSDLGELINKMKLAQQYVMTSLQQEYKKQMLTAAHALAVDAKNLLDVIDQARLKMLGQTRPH

Receptor tyrosine-protein kinase erbB-4 (Homo sapiens), sequence (Q15303 whole entry): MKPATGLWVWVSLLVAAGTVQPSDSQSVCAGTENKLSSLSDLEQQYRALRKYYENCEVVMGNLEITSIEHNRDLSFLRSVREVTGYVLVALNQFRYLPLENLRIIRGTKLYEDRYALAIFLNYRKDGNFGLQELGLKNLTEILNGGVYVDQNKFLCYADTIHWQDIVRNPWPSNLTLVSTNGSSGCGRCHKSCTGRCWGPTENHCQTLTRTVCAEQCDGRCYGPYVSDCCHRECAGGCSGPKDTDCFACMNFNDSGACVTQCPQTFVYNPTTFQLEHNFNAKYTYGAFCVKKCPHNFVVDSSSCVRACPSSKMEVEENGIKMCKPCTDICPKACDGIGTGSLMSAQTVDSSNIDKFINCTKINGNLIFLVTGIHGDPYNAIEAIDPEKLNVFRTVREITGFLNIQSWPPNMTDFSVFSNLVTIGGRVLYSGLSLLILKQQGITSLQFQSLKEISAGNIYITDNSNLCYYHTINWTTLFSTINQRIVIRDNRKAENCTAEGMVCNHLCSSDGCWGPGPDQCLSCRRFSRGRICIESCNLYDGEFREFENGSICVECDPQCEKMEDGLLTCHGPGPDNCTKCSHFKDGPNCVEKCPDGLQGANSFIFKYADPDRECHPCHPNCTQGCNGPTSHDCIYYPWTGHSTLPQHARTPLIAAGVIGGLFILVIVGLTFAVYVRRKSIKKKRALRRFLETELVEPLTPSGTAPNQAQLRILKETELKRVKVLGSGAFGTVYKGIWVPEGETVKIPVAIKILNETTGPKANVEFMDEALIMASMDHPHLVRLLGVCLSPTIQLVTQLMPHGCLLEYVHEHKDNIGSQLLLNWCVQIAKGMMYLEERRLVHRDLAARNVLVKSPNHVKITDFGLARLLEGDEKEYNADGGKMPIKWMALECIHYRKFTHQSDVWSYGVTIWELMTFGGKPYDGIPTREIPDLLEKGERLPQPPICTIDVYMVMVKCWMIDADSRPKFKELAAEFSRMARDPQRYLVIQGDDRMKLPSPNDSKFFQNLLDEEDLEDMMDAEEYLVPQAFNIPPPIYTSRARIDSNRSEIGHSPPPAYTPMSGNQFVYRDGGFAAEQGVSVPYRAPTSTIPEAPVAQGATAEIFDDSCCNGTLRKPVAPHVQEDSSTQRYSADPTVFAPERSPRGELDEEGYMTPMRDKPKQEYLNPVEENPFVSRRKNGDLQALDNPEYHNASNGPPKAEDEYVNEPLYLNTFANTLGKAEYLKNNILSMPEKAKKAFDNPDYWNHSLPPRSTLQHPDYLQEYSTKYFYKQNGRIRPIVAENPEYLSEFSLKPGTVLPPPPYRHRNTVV

SMILES: N#C/C(=C(\N)Sc1ccc(N)cc1)c1ccccc1C(F)(F)F
- residual activity [1]: 95%
- residual activity [2]: 108%
- residual activity [3]: 110%
- residual activity [4]: 105% (inactive)
- residual activity [5]: 109%
- residual activity [6]: 93%
- residual activity [7]: 92%
- residual activity [8]: 96%
- residual activity [9]: 104%
- residual activity [10]: 99%
